Assay outcomes from PubChem.
A selection: hits, their analogues and other compounds. The true share with any hit is near 1.1%.
PTHR1 ag: qHTS for PTHR1 Agonists: Primary Screen. HEK293 GP2 PTHR1 cells, GloSensor cAMP luminescence, 1 h. 410,000 tested, 0.075% active. AID 743266, 2014. Potency, µM (doses to about 115 µM), for the others: top-dose activation, actives largely listed as activators; note: potency is the fitted concentration of half-maximal effect; nearly all actives have a fitted effect of over 55% in size
Target sequence (Q03431 whole entry, looked up): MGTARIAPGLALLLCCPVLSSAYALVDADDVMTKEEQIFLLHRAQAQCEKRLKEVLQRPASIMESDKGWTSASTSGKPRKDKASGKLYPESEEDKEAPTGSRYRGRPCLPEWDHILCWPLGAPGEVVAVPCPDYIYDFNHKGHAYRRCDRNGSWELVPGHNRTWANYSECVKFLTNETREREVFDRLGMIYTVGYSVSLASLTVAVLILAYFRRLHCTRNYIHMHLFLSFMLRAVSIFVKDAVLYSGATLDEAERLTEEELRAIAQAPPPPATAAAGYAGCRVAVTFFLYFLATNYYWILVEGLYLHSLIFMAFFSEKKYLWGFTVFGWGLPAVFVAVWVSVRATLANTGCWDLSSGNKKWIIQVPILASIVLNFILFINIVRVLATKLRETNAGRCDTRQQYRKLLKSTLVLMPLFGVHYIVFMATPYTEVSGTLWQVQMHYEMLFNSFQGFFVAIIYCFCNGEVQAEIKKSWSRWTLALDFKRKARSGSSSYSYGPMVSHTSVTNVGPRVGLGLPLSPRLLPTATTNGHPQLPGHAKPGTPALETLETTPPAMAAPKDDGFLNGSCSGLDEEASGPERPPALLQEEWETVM
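HEK-293-derived GP2 cells expressing PTHR1 and a GloSensor cAMP reporter, 3,000/well, plated overnight, given luciferin plus IBMX (each 0.5 mM as added) for 1 h at 37 °C, then compound for 1 h at 37 °C. Luminescence was read after 15 min at room temperature.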
RGS4 inh: Inhibitors of Regulator of G Protein Signaling (RGS) 4: qHTS; Regulator of G-protein signaling 4 (Homo sapiens), P49798; Transcreener GDP fluorescence polarization, RGS4-accelerated GTP hydrolysis; Potency, µM (top dose mostly 114 µM), without a hit: at the highest dose activity change, negative = inhibition, actives largely listed as inhibitors; 390,000 tested, 0.039% active; AID 504845, 2011; note: potency is the fitted concentration of half-maximal effect; % is set by controls: 0 for no effect and ±100 for the full control effect; nearly all actives have a fitted effect of over 75% in size
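MLSMR compounds (23 nl, pin-transferred) preincubated 10 min at room temperature with a 500nM (2x) first reagent, then RGS4 at 900nM (2x) plus Transcreener GDP mix added; fluorescence polarization (620/688 nm) read before and after 90 min at 30 °C.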
BRCA1 expr up: qHTS Assay to Identify Small Molecule Activators of BRCA1 Expression; MCF7-BRCA1-FFLuc reporter, luminescence, 48 h; response scale: scaled: vehicle 0%, 10 µM genistein 100%; Potency, µM (highest dose often 46.1 µM), for the others: at the highest dose activation, usual class: activators; 380,000 tested, 1.1% active; AID 624202, 2012; note: potency is the fitted concentration of half-maximal effect; nearly all actives have a fitted effect of over 80% in size
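MCF7-BRCA1-FFLuc cells, 2000/well in phenol-red-free MEM, attached 2 h then treated 48 h at 37 C. Luciferase luminescence read 15 min after reagent; normalized to genistein maximum activation (10microM) and DMSO, concentration-response fitted.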
LDHA inh: qHTS assay for inhibitors of human lactate dehydrogenase; L-lactate dehydrogenase A chain (Homo sapiens), P00338; purified LDHA, NADH/diaphorase-resazurin fluorescence; hits give low values; activity change, % (values are at about 110 or 230 µM); 480,000 tested, 0.15% active; AID 1347041, 2019; in the data active = activity change below about -30%; inconclusive = mostly about -25% to -30%;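 note: plate controls were DMSO wells for no effect and wells without enzyme for full effect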
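Human LDH5 at 2 nM final in Tris HCl pH 7.4 with 0.06 mM NADH and 0.2 mM pyruvate, reacted 5 minutes at room temperature. Remaining NADH coupled via diaphorase/resazurin; resorufin fluorescence read at 0 and 20 minutes, normalized to enzyme-free and DMSO wells.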
p53 reactivator: qHTS assay for re-activators of p53 using a Luc reporter | Potency, µM (highest dose often 92.2 µM), for inactives: at the highest dose activity change, positive = activation, hits mostly activators | H1299 p53-A138V BP100-luciferase reporter, luminescence, 24 h | 320,000 tested, 0.063% active; note: potency is the fitted concentration of half-maximal effect; % of control where 0% means no effect; nearly all actives have a fitted effect of over 45% in size
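p53-null H1299 cells stably carrying temperature-sensitive p53-A138V and a BP100-luciferase reporter were pinned with compounds (4-point, 1:5 series) and held 24 hrs at 37 deg C. Luminescence was read 10 min after detection reagent.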
* marks the source's active call; other numbers are inactive results; ! = repeats disagree; [ ] = dose if it differs, or a comment. Unless noted, calls come from the whole dose curve; as a rule, active = well fitted curve in the direction sought with a large enough effect; inconclusive = small, poorly fitted or top-dose-only effect, or another doubt; inactive = no such curve, though single readings can be large; an effect the other way counts as inactive or inconclusive.

Results for CCOC(=O)c1cnc(-c2ccccc2)nc1N(C)C ?
PTHR1 ag: -2.2%[57.5 µM]; RGS4 inh: 4.8%; BRCA1 expr up: -48.9%; LDHA inh: -5.2; p53 reactivator: inconclusive

What do the screens show for `COCCNc1oc(-c2ccc(Cl)cc2)nc1C#N`?
PTHR1 ag: -5.8%; RGS4 inh: 6.0%; BRCA1 expr up: 5.62µM*; LDHA inh: -4.8; p53 reactivator: 13.1%

Results for O=C(NCCCn1cccn1)c1cc(COc2ccccc2)on1 ?
PTHR1 ag: -45.7%; BRCA1 expr up: 11.2µM*; LDHA inh: 1.5

How did Cc1nc2ccc(C(=O)OCc3ccccc3Br)cc2nc1C do in these assays?
PTHR1 ag: -2.4%; RGS4 inh: 15.8%; BRCA1 expr up: 7.08µM*; LDHA inh: 3.1; p53 reactivator: inconclusive

What do the screens show for `c1ccc(-n2cnnc2SCc2cn3ccsc3n2)cc1`?
PTHR1 ag: inactive; RGS4 inh: -8.0%; BRCA1 expr up: -0.1%; LDHA inh: -9.3; p53 reactivator: -9.5%

Results for O=C(Nc1ccc(N2CCCC2)c(Cl)c1)c1ccccc1F ?
PTHR1 ag: -28.2%; BRCA1 expr up: 3.16µM*; LDHA inh: -2.1

How did CCOC(=O)Cc1ccc2sc(-c3ccccc3)nc2c1 do in these assays?
PTHR1 ag: -19.9%; RGS4 inh: 11.3%; BRCA1 expr up: 4.47µM*; LDHA inh: -0.1; p53 reactivator: inconclusive

What do the screens show for `Cc1nn(C)cc1C(C)NC(=O)c1cc(COc2c(F)cccc2F)on1` (configuration not stated)?
PTHR1 ag: -27.5%; RGS4 inh: -1.5%; BRCA1 expr up: -0.6%; LDHA inh: 2.0; p53 reactivator: -1.5%

Results for C#Cc1cccc(NC(=O)c2ccc(Cl)cc2Cl)c1 ?
PTHR1 ag: -27.1%; RGS4 inh: 11.4%; BRCA1 expr up: 1.78µM*; LDHA inh: 0.2; p53 reactivator: inconclusive

What do the screens show for `O=C1OC(c2ccccc2)=N/C1=C\N1CCCCC1`?
PTHR1 ag: -8.3%[57.5 µM]; RGS4 inh: -11.7%; BRCA1 expr up: 7.94µM*; LDHA inh: -1.7; p53 reactivator: 20.1%

What do the screens show for `COc1ccc(C(=O)Nc2ccccc2C(=O)Nc2cc(C)ccn2)cc1`?
PTHR1 ag: inactive; RGS4 inh: -11.7%; BRCA1 expr up: 2.24µM*; LDHA inh: -3.0; p53 reactivator: 24.6%

Results for COc1ccc(CC(=O)c2ccc(O)c(C)c2O)cc1 ?
LDHA inh: 1.0

How did CCCN(CCC)Cc1c(C)[nH]c2ccc(Br)cc2c1=O do in these assays?
LDHA inh: -30.7*

What do the screens show for `Cc1cccc(N/C=C/c2onc(C)c2[N+](=O)[O-])c1`?
PTHR1 ag: inactive; RGS4 inh: 28.9%; BRCA1 expr up: 2.51µM*; LDHA inh: -1.4

Results for COc1ccccc1-n1[nH]c(C)c(Cc2ccc(Cl)cc2)c1=O ?
LDHA inh: 4.6

What do the screens show for `CCCCCCCCCCCCc1ccc(-c2ccc(CCCCC)cn2)cc1`?
LDHA inh: 1.6

Results for CC1CCN(S(=O)(=O)c2ccc3c(c2)CCC(=O)N3CC(=O)N2CCC3(CC2)OCCO3)CC1 ?
LDHA inh: 2.8

What do the screens show for `O=C(Nc1ccc2oc(-c3ccccc3F)nc2c1)c1ccc(Cl)cc1`?
LDHA inh: 1.1

What do the screens show for `OC(c1ccc(F)cc1)c1ncc(-c2ccccc2Cl)[nH]1` (configuration not stated)?
PTHR1 ag: -19.6%; BRCA1 expr up: 11.2µM*; LDHA inh: -6.1

Results for OB1Oc2ccccc2-c2ccccc21 ?
LDHA inh: -15.4

How did COc1cc(C)ccc1OCCCOc1ccccc1Cl do in these assays?
PTHR1 ag: -10.6%[57.5 µM]; RGS4 inh: -1.3%; BRCA1 expr up: 12.6µM*; LDHA inh: -8.4; p53 reactivator: inconclusive

How did Fc1cccc(OCc2cc(-c3ccccc3)on2)c1 do in these assays?
LDHA inh: 1.1

What do the screens show for `Cc1ccc2oc(C(=O)NCCCOC3CCCCC3)cc(=O)c2c1`?
LDHA inh: 2.8

Results for Cc1cc(C(=O)CSc2nnc(-c3ccco3)o2)c(C)n1-c1ccc2c(c1)OCCO2 ?
PTHR1 ag: -34.6%[57.5 µM]; RGS4 inh: -6.9%; BRCA1 expr up: -29.6%; LDHA inh: -4.5; p53 reactivator: 9.4%

How did O=C(Nc1ccon1)c1cc2c(s1)CCCC2 do in these assays?
PTHR1 ag: -36.6%; RGS4 inh: -0.4%; BRCA1 expr up: inconclusive; LDHA inh: -8.6; p53 reactivator: inconclusive

What do the screens show for `CN(c1cnn(-c2ccccc2)c(=O)c1Cl)n1cccc1`?
PTHR1 ag: inactive; RGS4 inh: -14.2%; BRCA1 expr up: 11.2µM*; LDHA inh: -1.5; p53 reactivator: 15.8%

What do the screens show for `CCOc1ccc(-c2cn(-c3ccc(OC)cc3)c(SC)n2)cc1`?
PTHR1 ag: -33.7%; RGS4 inh: 30.6%; BRCA1 expr up: 11.2µM*; LDHA inh: -5.1; p53 reactivator: inconclusive

How did Nc1ccccc1C#Cc1ccc2[nH]ccc2c1 do in these assays?
PTHR1 ag: -66.8%; RGS4 inh: -24.1%; BRCA1 expr up: 10µM*; LDHA inh: 1.8

How did CC(C)N1CCC(=NNC(=O)c2cccs2)CC1 do in these assays?
PTHR1 ag: -9.4%; RGS4 inh: 11.1%; BRCA1 expr up: 8.91µM*; LDHA inh: -1.9; p53 reactivator: inconclusive

How did O=C(NC1CCCC1)c1cc2cc(Br)ccc2o1 do in these assays?
PTHR1 ag: -41.8%; RGS4 inh: -20.8%; BRCA1 expr up: 3.16µM*; LDHA inh: -0.9; p53 reactivator: -6.4%

Results for C/C(C/C(C)=C1/SC(=S)NC1=O)=C1\SC(=S)NC1=O ?
PTHR1 ag: -4.3%; RGS4 inh: inconclusive; BRCA1 expr up: -4.2%; LDHA inh: -34.2*; p53 reactivator: -3.8%

How did COc1ccccc1OCC(=O)Nc1cccc(-c2nnc(-c3ccco3)o2)c1 do in these assays?
PTHR1 ag: -14.4%; RGS4 inh: 10.9%; BRCA1 expr up: 5.01µM*; LDHA inh: -6.2; p53 reactivator: -0.4%

What do the screens show for `Cc1cc(OCc2cc(C(=O)N(C)C3CCOC3)no2)cc(C)c1Cl` (configuration not stated)?
PTHR1 ag: -39.0%; RGS4 inh: -25.1%; BRCA1 expr up: 2.82µM*; LDHA inh: 1.3; p53 reactivator: 10.9%

How did CCOC(=O)c1noc2nc(C)n(CC(=O)Nc3cc(OC)ccc3OC)c(=O)c12 do in these assays?
LDHA inh: -15.5
